Screening results as filed in PubChem.
Rows were chosen to be rich in hits. Some 11% of all compounds tested hit in one or more screens of this group.
JMJD2A Tudor inh = qHTS Assay for Inhibitors of JMJD2A-Tudor Domain; Lysine-specific demethylase 4A (Homo sapiens), O75164; AlphaScreen JMJD2A-Tudor / H3K4me3 peptide binding; Potency, µM (top dose mostly 114 µM), for the others: at the top dose activity change, negative = inhibition, usual class: inhibitors; hit rate 4.4% among 390,000; AID 504339, 2011; note: potency is the fitted concentration of half-maximal effect; % is set by controls: 0 for no effect and ±100 for the full control effect; nearly all actives have a fitted effect of over 50% in size
HP1b binding inh = HTS for Inhibitors of HP1-beta Chromodomain Interactions with Methylated Histone Tails; hit rate 0.56% among 390,000; Potency, µM (doses to about 114 µM), inactives show at the highest dose activity change, negative = inhibition, usual class: inhibitors; AlphaScreen HP1-beta / biotin-H3K9me3 peptide binding; Chromobox protein homolog 1 (Homo sapiens), P83916; AID 540317, 2011; note: potency is the fitted concentration of half-maximal effect; nearly all actives have a fitted effect of over 70% in size
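HP1-beta protein (50 nM final) preincubated 30 min at room temperature with biotinylated H3(1-18)K9me3 peptide (50 nM) in PBS pH 7.4, 0.01% Tween-20, then compound added for 30 min. AlphaScreen streptavidin donor/nickel chelate acceptor beads (10 ug/mL final), 30 min dark, luminescence read.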
BAZ2B block = qHTS Assay for Inhibitors of BAZ2B | AlphaScreen BAZ2B-H3K14Ac peptide displacement | Potency, µM (highest dose often 114 µM), for the others: at the highest dose activity change, negative = inhibition, actives largely listed as inhibitors | hit rate 4.4% among 360,000; note: potency is the fitted concentration of half-maximal effect; % is set by controls: 0 for no effect and ±100 for the full control effect; nearly all actives have a fitted effect of over 60% in size
Target sequence (Q9UIF8 whole entry, looked up): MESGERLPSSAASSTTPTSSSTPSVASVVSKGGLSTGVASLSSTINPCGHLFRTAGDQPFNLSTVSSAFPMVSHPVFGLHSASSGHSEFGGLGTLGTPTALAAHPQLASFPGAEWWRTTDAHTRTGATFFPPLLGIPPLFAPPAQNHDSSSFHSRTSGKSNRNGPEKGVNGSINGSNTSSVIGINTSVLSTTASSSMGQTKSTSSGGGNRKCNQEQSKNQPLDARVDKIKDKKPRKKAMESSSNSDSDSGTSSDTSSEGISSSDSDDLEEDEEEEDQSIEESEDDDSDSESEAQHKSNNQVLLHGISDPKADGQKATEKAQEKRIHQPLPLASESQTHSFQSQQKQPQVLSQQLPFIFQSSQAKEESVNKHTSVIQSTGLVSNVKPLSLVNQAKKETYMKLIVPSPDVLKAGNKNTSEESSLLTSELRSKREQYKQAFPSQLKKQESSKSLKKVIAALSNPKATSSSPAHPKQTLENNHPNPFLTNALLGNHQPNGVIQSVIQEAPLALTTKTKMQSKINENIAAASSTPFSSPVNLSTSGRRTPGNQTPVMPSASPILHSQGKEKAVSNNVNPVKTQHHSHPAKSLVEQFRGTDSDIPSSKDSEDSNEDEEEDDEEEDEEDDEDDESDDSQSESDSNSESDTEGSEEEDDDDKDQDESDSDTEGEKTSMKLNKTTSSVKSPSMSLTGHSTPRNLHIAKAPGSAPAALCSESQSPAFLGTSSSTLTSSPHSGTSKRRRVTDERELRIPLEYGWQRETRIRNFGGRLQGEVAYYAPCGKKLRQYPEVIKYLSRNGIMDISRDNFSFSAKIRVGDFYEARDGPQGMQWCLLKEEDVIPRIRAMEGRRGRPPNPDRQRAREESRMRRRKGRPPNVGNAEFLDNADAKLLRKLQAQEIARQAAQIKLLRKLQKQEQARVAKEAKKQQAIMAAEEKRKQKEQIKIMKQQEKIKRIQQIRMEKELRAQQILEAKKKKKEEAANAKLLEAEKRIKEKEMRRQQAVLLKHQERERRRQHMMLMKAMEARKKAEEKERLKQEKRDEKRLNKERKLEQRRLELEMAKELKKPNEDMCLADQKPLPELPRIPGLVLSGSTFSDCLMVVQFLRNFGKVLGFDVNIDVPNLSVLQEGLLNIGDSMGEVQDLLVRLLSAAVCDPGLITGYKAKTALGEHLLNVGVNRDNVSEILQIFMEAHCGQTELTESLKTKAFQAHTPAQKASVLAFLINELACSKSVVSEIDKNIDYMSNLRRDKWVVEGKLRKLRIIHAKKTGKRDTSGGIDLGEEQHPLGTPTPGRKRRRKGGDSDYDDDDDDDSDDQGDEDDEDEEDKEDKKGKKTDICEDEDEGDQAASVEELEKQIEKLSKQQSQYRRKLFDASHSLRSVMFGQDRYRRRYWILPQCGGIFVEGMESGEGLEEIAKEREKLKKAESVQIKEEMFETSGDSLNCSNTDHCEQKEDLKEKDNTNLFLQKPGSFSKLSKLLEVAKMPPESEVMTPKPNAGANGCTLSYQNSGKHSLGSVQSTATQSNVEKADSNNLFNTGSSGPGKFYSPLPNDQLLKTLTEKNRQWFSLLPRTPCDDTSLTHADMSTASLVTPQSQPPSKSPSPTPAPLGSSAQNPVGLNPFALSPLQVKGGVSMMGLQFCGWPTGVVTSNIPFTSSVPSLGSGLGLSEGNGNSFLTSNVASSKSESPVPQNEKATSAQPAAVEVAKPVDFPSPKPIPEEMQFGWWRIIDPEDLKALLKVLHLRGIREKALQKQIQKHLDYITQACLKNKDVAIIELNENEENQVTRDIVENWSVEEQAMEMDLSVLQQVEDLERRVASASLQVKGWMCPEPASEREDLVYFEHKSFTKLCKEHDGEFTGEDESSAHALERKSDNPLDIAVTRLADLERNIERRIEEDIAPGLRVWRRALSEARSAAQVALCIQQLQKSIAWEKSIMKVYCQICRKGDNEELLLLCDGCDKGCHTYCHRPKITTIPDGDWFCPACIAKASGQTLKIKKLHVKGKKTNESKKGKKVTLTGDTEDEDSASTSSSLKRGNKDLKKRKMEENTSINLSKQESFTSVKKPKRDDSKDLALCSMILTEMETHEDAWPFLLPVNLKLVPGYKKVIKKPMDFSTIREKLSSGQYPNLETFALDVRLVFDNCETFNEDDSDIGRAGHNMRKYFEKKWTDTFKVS
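AlphaScreen luminescence quantifies BAZ2B engagement of H3K14Ac peptide; the protein and biotinylated peptide are both at 50 nM final, buffer PBS pH 7.4 with 0.01% Tween-20, all steps at room temperature.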
PI5P4K alpha inh = qHTS for Inhibitors of phosphatidylinositol 5-phosphate 4-kinase (PI5P4K) | Phosphatidylinositol 5-phosphate 4-kinase type-2 alpha (Homo sapiens), P48426 | PI5P4Kalpha enzyme, ADP-Glo luminescence, 60 min; active compounds read low | max response, % | hit rate 1.2% among 330,000; active = max response of -50% or lower; inconclusive = between -30% and -50%; inactive = -30% or higher; note: value at the top dose of about 77 µM; % is set by controls: 0 for no effect and ±100 for the full control effect
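Single end-point luminescence (ADP-Glo) quantified ADP from PI5P4Kalpha turnover; ATP 5 microM final, 1 h at RT, 0.1% CHAPS and 0.28 mM EGTA in HEPES pH 7.4.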
G9a block = qHTS Assay for Inhibitors of Histone Lysine Methyltransferase G9a | Histone-lysine N-methyltransferase EHMT2 (Homo sapiens), Q96KQ7 | G9a H3K9 monomethylation, AlphaScreen, 2 h | Potency, µM (series often up to 102 µM), inactives show top-dose activity, negative = inhibition, hits mostly inhibitors | hit rate 8.8% among 350,000 | AID 504332, 2011; note: potency is the fitted concentration of half-maximal effect; % is set by controls: 0 for no effect and ±100 for the full control effect; nearly all actives have a fitted effect of over 75% in size
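Methyltransferase reactions run at room temperature for 2 h (20 nM enzyme, 500 nM biotin-H3K9 peptide, 20 uM SAM) after a 15 min compound preincubation; product detected by AlphaScreen beads and anti-H3K9me1 antibody.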
L3MBTL1 block = qHTS Assay for the Inhibitors of L3MBTL1; Lethal(3)malignant brain tumor-like protein 1 (Homo sapiens), Q9Y468; AlphaScreen L3MBTL1–H3K9me1 peptide binding; Potency, µM (top dose mostly 57.1 µM), for inactives: at the highest dose activity, negative = inhibition, hits mostly inhibitors; hit rate 0.66% among 230,000; note: potency is the fitted concentration of half-maximal effect; % is set by controls: 0 for no effect and ±100 for the full control effect; nearly all actives have a fitted effect of over 60% in size
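Displacement of a biotinylated histone H3(1-15) peptide monomethylated at Lys9 (75 nM) from L3MBTL1 (50 nM) was measured by AlphaScreen after a 30 min room-temperature compound incubation; cefsulodin titration served as intraplate control.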
Numbers without * were called inactive; ? = inconclusive; · = no result given; [ ] = dose if it differs, or a comment. Unless noted, calls come from the whole dose curve; as a rule, active = well fitted inhibition curve with a large enough effect; inconclusive = small, poorly fitted or top-dose-only effect; inactive = no such curve, though single readings can be large or run the other way.

SMILES	JMJD2A Tudor inh	HP1b binding inh	BAZ2B block	PI5P4K alpha inh	G9a block	L3MBTL1 block
O=C1C2CC=CCC2C(=O)N1c1ccc(N2CCN(c3ccccn3)CC2)c([N+](=O)[O-])c1 (stereo not drawn)	?	2.0%	8.91µM*	2.0	?	·
CCCC(=O)N(Cc1cc(=O)[nH]c2ccccc12)c1cccc(C)c1	?	-9.5%	-5.4%	-12.6	28.2µM*	·
Cc1ccc(S(=O)(=O)N2CCOCC2)cc1NC(=O)c1cc(-c2ccccn2)nc2ccccc12	-4.4%[11.4 µM]	6.4%	-15.0%	4.8	·	1.9%
Cc1noc(NS(=O)(=O)c2ccc(NC(=O)/C=C/c3ccc(C(C)C)cc3)cc2)c1C	-35.2%	-1.9%	?	-0.4	44.7µM*	·
Cc1nc2cnc(N3CCOCC3)nc2n(CCc2ccccc2)c1=O	·	·	·	·	4.5%[0.501 µM]	·
COc1cc(C2c3sc(=O)[nH]c3SC3C(=O)N(c4ccc(Br)cc4)C(=O)C32)ccc1O (stereo not drawn)	?	-9.7%	?	-9.9	?	-27.5%
Cc1cccc(/C=N/NC(=O)C[n+]2ccccc2)c1	-23.4%	34.9%	12.4%	2.5	2.0%[0.501 µM]	-0.2%
O=C(Nc1cc(Cl)ccc1-n1cncn1)c1ccc([N+](=O)[O-])o1	-29.7%	-12.7%	-31.9%	?	50.1µM*	-18.7%
O=C(N/N=C/c1cccnc1)c1ccccc1OCc1cccc(Br)c1	-2.3%	36.7%	·	0.2	-31.0%	·
Cc1nn(CCc2n[nH]c(=S)n2C)c(C)c1Br	7.08µM*	21.4%	-1.9%	·	?	·
O=C(Nc1cc(Cl)ccc1F)c1ccc(-n2cncn2)c([N+](=O)[O-])c1	-26.9%	7.7%	-5.8%	-4.5	56.2µM*	-0.2%
Cc1ccc(C2/C(=C(\O)c3ccc4c(c3)OCCO4)C(=O)C(=O)N2CC2CCCO2)cc1 (stereo not drawn)	?	-0.7%	-26.6%	2.4	50.1µM*	·
CCOc1ccc(C(=O)CN2CCN(S(=O)(=O)c3ccc(F)cc3)CC2)cc1	-12.4%	38.8%	-22.7%	1.6	?	3.3%
Cn1c2ccccc2c(=O)c2c(=O)n(-c3ccccc3)c(-c3ccc(C(C)(C)C)cc3)nc21	-30.7%	36.1%	-22.4%	-9.6	-6.3%	-2.2%
O=C(NCCc1ccc(Cl)cc1)C1CCN(S(=O)(=O)c2ccc3[nH]ccc3c2)CC1	-8.9%	23.1%[57 µM]	-2.7%	·	8.6%[59 µM]	·
CC(NC(=O)Cn1c(-c2cccs2)cc2cc(F)ccc21)c1ccccc1 (stereo not drawn)	6.3%	31.2%	-1.2%	·	-3.6%[59 µM]	·
O=C(NCc1ccc2c(c1)CCN2C(=O)c1ccc(F)cc1)c1ccco1	-13.3%	23.1%	-6.6%	·	-0.5%[59 µM]	·
O=C(Nc1ccccc1[N+](=O)[O-])c1nc[nH]c1C(=O)NCCO	?	33.6%	56.2µM*	-3.2	14.1µM*	3.5%
COc1ccc(-n2c(Cc3cccn3C)nnc2SCC(=O)Nc2ccc(C)c(Cl)c2)cc1	?	-8.4%	?	1.4	44.7µM*	-11.6%
Cc1ccc(C(=O)C2CCN(CC(=O)Nc3ccc(N(C)C)cc3)CC2)cc1	44.7µM*	-46.7%	-78.8%	·	39.8µM*	-24.6%
O=c1[nH]c2cc3c(cc2cc1CN(Cc1cccnc1)C(=S)NCc1ccco1)OCCO3	-31.9%	-24.1%	-33.5%	1.9	39.8µM*	?
Oc1c(C(Nc2ccccn2)c2cccnc2)cc(Cl)c2cccnc12 (stereo not drawn)	39.8µM*	0.2%	11.2µM*	0.6	28.2µM*	?
Cc1cc(Oc2nc3ccccn3c(=O)c2/C=C(\C#N)c2nc3ccccc3s2)ccc1Cl	-18.2%	37.7%	-1.9%	·	10µM*	·
COc1ccc(-c2nc3cnc(N4CCN(C)CC4)nc3n(CCC#N)c2=O)cc1	·	·	·	·	1.9%[12.7 µM]	·
CCOC(=O)c1cnc(N2CCN(c3cccc(C)c3C)CC2)c2ccccc12	30.2%	41.1%[57 µM]	26.4%	·	13.6%[59 µM]	·
SMILES	JMJD2A Tudor inh	HP1b binding inh	BAZ2B block	PI5P4K alpha inh	G9a block	L3MBTL1 block
O=C(NCc1ccccc1Cl)c1cc2cccc3c2n1CCS3	10.7%	49.5%	8.7%	·	2.2%[59 µM]	·
COC(=O)C1=C(C)N(CCCC(=O)O)C(=O)NC1c1ccc(Br)cc1 (stereo not drawn)	-18.4%	14.3%	-4.1%	-99.1*	·	19.7%
CC(C)(C)n1nnnc1C(c1ccncc1)N1CCCCCC1 (stereo not drawn)	-16.9%	44.3%	4.9%	·	-23.7%	-0.8%
Cc1cc(C(=O)CN2C(=O)NC(CC(C)C)C2=O)c(C)n1-c1ccccc1F (stereo not drawn)	-10.1%[57.1 µM]	38.1%	?	-1.9	50.1µM*	·
C=CCC1NCCc2c(Br)cccc21 (stereo not drawn)	-19.6%	31.2%	-20.6%	4.0	22.4µM*	-0.3%
COc1ccc(S(=O)(=O)Nc2c(C(=O)O)[nH]c3ccc(OC)cc23)c(OC)c1	17.8µM*	44.7µM*	44.7µM*	-6.0	2.24µM*	·
CNC(=S)NNC(=O)CCn1nc(C)c(Br)c1C	-16.7%	22.3%	-2.9%	·	0.7%[59 µM]	·
COc1ccc(Cl)cc1NC(=O)CN1CCC(NC(=O)C2CC2)CC1	2.8%	-16.3%	11.6%	-1.7	1.9%	·
O=[N+]([O-])c1ccc2[nH]c(=S)[nH]c2c1	-51.7%	-1.7%[57 µM]	·	-0.4	·	·
Cc1nn(-c2ccccc2)c(OC(=O)c2cccs2)c1S(=O)(=O)c1ccccc1	-2.6%	44.7%	-31.2%	-13.7	10.5%[12.7 µM]	4.2%
Cc1cc2cc3c(cc2nc1SCC(=O)N1CCN(C(=O)c2ccco2)CC1)OCO3	-35.2%	-13.1%	-34.4%	·	50.1µM*	-0.4%
CC(C(=O)NC1C=CS(=O)(=O)C1)N1C(=O)/C(=C/c2ccc(Cl)cc2)SC1=S (stereo not drawn)	?	-25.7%	22.4µM*	-13.4	·	·
COc1ccccc1N(CC(=O)Nc1ccc2c(c1)OCO2)S(=O)(=O)c1ccccc1	?	-3.5%	56.2µM*	-1.1	28.2µM*	-3.9%
CCOC(=O)N1CCN(c2cc(=O)n(-c3ccccc3C)c(=O)[nH]2)CC1	-4.1%	20.3%	·	2.2	-38.2%	·
O=S1(=O)CCN(Cc2ccc(Cl)c(Cl)c2)CC1	-2.5%	15.8%	-2.2%	-3.9	2.1%[12.7 µM]	-3.1%
COC(=O)C(NS(=O)(=O)c1ccc(C)cc1)c1ccccc1 (stereo not drawn)	-2.1%	11.3%	2.6%	-0.7	0.4%	27.8%
CCOC(=O)c1c(NC(=O)CSc2cn(CCNC(=O)c3ccccc3OC)c3ccccc23)sc2c1CCCC2	-20.5%	26.7%	-32.9%	·	0.5%[59 µM]	·
CCc1ccc(NC(=O)[C@H](C)NC(=O)C2CCN(C(=O)[C@@H](N)C(C)C)CC2)cc1	-3.3%	33.5%	-16.3%	-2.2	50.1µM*	·
CC(=O)[C@@H]1[C@@H]2C(=O)N(c3ccc(F)c(Cl)c3)C(=O)[C@@H]2C2c3ccccc3C=CN21 (stereo partly drawn)	·	·	-5.6%	·	6.31µM*	-19.4%
O=C(CSc1nc2scc(-c3ccccc3)c2c(=O)[nH]1)NC1CCCCC1	·	·	3.1%	·	15.7%	·
